In PubChem BioAssay AID827 (SRMLSC, 2007) one finds viability data, which are given here for 96 compounds.

The whole screen tested about 140,000 compounds, of which about 1,700 (1.2%) were called active. This is one part of a sample in which actives are shown more often than they occur. Values without a mark were called inactive.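 How the source made its calls: active means viability at or below a set limit, 4 SD under the median of all tested compounds (cut at about 3.7% in these data); inactive means the rest.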

The assay is described as follows: growth suppression of PTEN-null HCT116, primary screen, cell-based, CellTiter-Glo (AID 827).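 Further: PTEN knockout HCT116 line with beta catenin targeted HCT116 as companion control.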 The conditions noted are these: 60 h, at 10 µM, stronger effect = lower value.
Regarding `Cc1cccc(OCC(=O)NC(=S)Nc2ccccc2N2CCOCC2)c1`, the viability – broadly, a read-out of living cells in per cent, often relative to untreated cells – is 99.9%. The figure for `CSc1nc(-c2ccccc2)nc(C(Cl)Cl)n1` is 2.06% (active); for `O=C(O)C1CC(=O)N(Cc2cccnc2)C1` (stereo unspecified) it is 100%; for `Cc1ccc(S(=O)(=O)N2CCN(CC(=O)N/N=C/c3cc([N+](=O)[O-])ccc3Cl)CC2)cc1` it is 74.4%.

Regarding `Cc1cc(Br)ccc1NC(=O)C1CCCO1` (stereo unspecified), the viability was 97.1%. The same measure for `CSc1nc(C)cc(SC(C(C)=O)C(=O)Nc2ccccc2)n1` (stereo unspecified): 88.1%; for `COc1cccc2c1CCC(NC(C)=O)C2=O` (stereo unspecified): 86%.

Take `CCc1nnc(NC(=O)[C@@H](NC(=O)c2cccc(C)c2)C(C)C)s1`: the viability is 80.8%. Turning to `COc1ccc(O[C@H]2C=C[C@@H](c3ccccc3)O[C@@H]2CO/N=C/C[C@@H]2C=C[C@H](OC(C)=O)[C@@H](COC(C)=O)O2)cc1`, the viability was 85%. Take `COc1ccc(N2C(=O)C(CC(=O)Nc3ccc(F)cc3)N(CCc3cccs3)C2=O)cc1` (stereo unspecified): the viability is 84.4%.

Regarding `CCc1ccccc1NC(=O)CN(C)C(=O)COc1ccc(C)nc1[N+](=O)[O-]`, the viability is 95.3%.

For `O=C(Nc1ccccc1F)c1ccccc1-c1ccccc1`, the viability was 87%. The figure for `CCCCOc1ccc(C(=O)NCc2ccncc2)cc1` is 70.3%; for `COc1ccc(/C(N)=N/OC(=O)CCCc2ccccc2)cc1` it is 94.9%; for `CC1=CC(C)(C)Nc2ccc(OC(=O)CN3C(=O)C4CCCCC4C3=O)cc21` (stereo unspecified) it is 0.76% (active). On to `Cn1cc([N+](=O)[O-])c(C(=O)Nc2cnn(Cc3ccc(F)cc3)c2)n1`, for which the viability is 3.56% (active). As to `O=C1/C(=C\c2ccccc2Cl)SC(=S)N1CCC(=O)N1CCCc2ccccc21`, the viability is 2.6% (active). With `CCCC(NS(=O)(=O)c1ccc(OC)cc1)C(=O)O` (stereo unspecified), the viability was 91.3%.

In the case of `O=C(Nc1ccc2c(c1)OCCO2)c1ccncc1`, the viability was 94.3%. As for `O=C(Nc1ccc2c(c1)OCO2)c1ccc(N2C(=O)c3ccccc3C2=O)cc1`, the viability is 93.1%. `CCOc1cc(N2CCOCC2)c(OCC)cc1NC(=O)COc1cccc2cccnc12`: the viability is 3.59% (active). For the compound `COC(=O)Cc1csc(/N=C/c2c(O)n(-c3cccc(C(F)(F)F)c3)c(=O)c3ccccc23)n1`, the viability is 47.7%. In the case of `O=C(Nc1ccc2c(c1)OCCO2)c1cnccn1`, the viability was 97.3%. For the compound `CCCSc1nc2[nH]ncc2c(=O)[nH]1`, the viability was 90.6%. Consider `N#Cc1ccc(C(=O)Nc2nc(-c3cccs3)c(C(=O)C(F)(F)F)s2)cc1`, for which the viability is 40.3%.

`COc1ccc2nc(Nc3nc4cc5c(cc4s3)OCCO5)sc2c1`: the viability was 94.9%. The figure for `S=C(NCc1ccc(Cl)cc1)NC1CCCCC1` is 77.6%; for `CCOc1ccc(C(=O)NC(=S)Nc2ccc(N3CCOCC3)c(Cl)c2)cc1[N+](=O)[O-]` it is 70.2%.

As to `CC(C)/C=N/NC(=O)c1cc(Br)ccc1O`, the viability was 89%. Consider `Cc1nn(Cc2ccccc2)c(C)c1C(=O)NCCN1C(=O)S/C(=C\c2ccc(F)cc2)C1=O`, for which the viability is 97.4%. Consider `COc1ccc(Nc2cc(C)nc(-n3nc(C)cc3C)n2)cc1`, for which the viability was 18.6%. The figure for `COc1ccccc1C(=O)Nc1ccc(OCc2nnc3c4ccccc4c(C)nn23)cc1` is 101%; for `Oc1ccc(Cl)cc1/C=N/c1nc2ccccc2[nH]1` it is 93.9%. As to `COc1ccc(OCc2cn3c(C)cc(C)nc3n2)cc1`, the viability is 99.6%. For `O=C(CN1CCN(S(=O)(=O)c2ccc(Br)cc2)CC1)Nc1ccccc1C(=O)c1ccccc1`, the viability was 64.5%. Turning to `CC1(C)C2CC=C(/C=N/NC(=O)c3ccc(Cl)cc3)C1C2` (stereo unspecified), the viability was 90.5%.

On to `COc1ccc(-c2cc(C(=O)NC(Cc3c[nH]c4ccccc34)C(=O)O)c(C)o2)cc1OC` (stereo unspecified), for which the viability was 99.7%. On to `COc1ccc(C2CC(c3ccccc3)=NN2C(=O)CSc2nccc(=O)[nH]2)cc1` (stereo unspecified), for which the viability was 101%. Regarding `Cc1cc(C)c2nc3nc(C)cc(C)c3c(N)c2c1`, the viability is 2.26% (active). For `CCOc1ccc2nc(Cl)c(C3CC(c4ccccc4)=NN3C(=O)c3cccs3)cc2c1` (stereo unspecified), the viability is 1.17% (active). `Nc1nnc(SCC(=O)Nc2ccc3nc(SCC(=O)Nc4ccccc4)sc3c2)s1`: the viability was 72.2%. For the compound `Cc1ccc(C(=O)N2CC(=O)Nc3ccccc32)o1`, the viability was 100%. For the compound `CCCc1nc2c([nH]1)C(c1cccnc1)C(C#N)=C(N)O2` (stereo unspecified), the viability is 98.7%. For `O=C(Nc1cc(C(F)(F)F)ccc1Cl)C(=O)N1CCCCC1`, the viability is 91.1%. The figure for `CSCCC(NC(=O)COc1ccccc1)C(=O)Nc1ccc(C)cc1` (stereo unspecified) is 96.1%; for `COc1ccccc1-n1nnnc1S(=O)(=O)Cc1ccc(Cl)cc1` it is 3.39% (active). Consider `NC1=C([N+](=O)[O-])C(c2ccccc2)C2=C(CCCC2=O)O1` (stereo unspecified), for which the viability is 95.7%. On to `COc1ccc(CC(=O)Nc2ccc(-c3nnc(-c4ccc(C)cc4)o3)cc2)cc1`, for which the viability was 2.56% (active). On to `Cc1cc(C(=O)COC(=O)CNC(=O)c2ccc(F)cc2)c(C)n1Cc1ccco1`, for which the viability is 96.4%. Regarding `CC(=O)OC(C)C[N+](C)(C)C` (stereo unspecified), the viability is 98.9%. The same measure for `CCn1nc(C)c(/C=N/NC(=O)Cc2ccc(Cl)cc2)c1C`: 91.7%; for `O=C(Cc1ccccc1)NNS(=O)(=O)c1ccc([N+](=O)[O-])cc1`: 101%; for `S=C(NCc1ccc(Cl)cc1)NC12CC3CC(CC(C3)C1)C2`: 2.95% (active). `O=C(CSc1nc2ccc([N+](=O)[O-])cc2[nH]1)c1ccc(Cl)cc1`: the viability was 103%.

Consider `O=C(O)c1cccc(S(=O)(=O)Nc2ccc(O)cc2Sc2nc3ccccc3s2)c1`, for which the viability was 94%. Consider `CCOC(=O)c1cccnc1NC(=O)c1ccncc1`, for which the viability is 101%. `CC(C)Nc1nnc(SCC(=O)/C=C2\N(C)c3ccccc3C2(C)C)s1`: the viability is 79%.

As for `c1ccc2[nH]c(NCCN3CCOCC3)nc2c1`, the viability is 103%. On to `COc1ccc(/C=C2/C(=O)OCc3cc(OC)c(OC)cc32)c(OC)c1`, for which the viability was 71.4%. For the compound `O=C(Cn1c(-c2ccccn2)nc2ccccc21)NCCN1CCOCC1`, the viability was 102%.

For `CC(=O)c1c(N2CCN(c3ccc(F)cc3)CC2)nc(=S)n(-c2ccccc2)c1C`, the viability was 93%. For `Cc1cc(C)cc(NC(=S)NCc2ccc(F)cc2)c1`, the viability is 78.2%.

In the case of `Cc1ccc(C(CC(=O)O)Nc2nc(N3CCCCC3)nc(N3CCCCC3)n2)cc1` (stereo unspecified), the viability is 99.5%. In the case of `O=C(NNc1ccccc1Cl)C(O)(c1cccc(C(F)(F)F)c1)c1cccc(C(F)(F)F)c1`, the viability is 1.89% (active). In the case of `COc1ccc(NS(=O)(=O)c2ccc(NC(=S)NC(=O)/C=C/c3ccc(C)cc3)cc2)nn1`, the viability is 94.4%. In the case of `CCOC(=O)/C(=C\c1ccc([N+](=O)[O-])cc1)C(=O)c1cc(C(C)=O)c(Nc2ccccc2)s1`, the viability was 1.45% (active).

For the compound `O=C(Nc1cccc2ccccc12)N1CCN(Cc2ccc3c(c2)OCO3)CC1`, the viability was 1.32% (active). As for `CC(C)CCN1C(=O)c2ccc(C(=O)Nc3cccc(S(N)(=O)=O)c3)cc2C1=O`, the viability is 88.8%. With `CCC1CCc2c(sc(NC(C)=O)c2C#N)C1` (stereo unspecified), the viability is 95.5%. As for `CCCOc1ccc(C(=O)C(CCC(CNCC)C(=O)c2ccc(OCCC)cc2)CNCC)cc1` (stereo unspecified), the viability was 0.64% (active).

`Cc1ccc(C)c(NC(=S)NCC(c2cccnc2)N2CCOCC2)c1` (stereo unspecified): the viability was 92.3%. On to `COC(=O)c1c(NC(=O)CN2CCN(S(=O)(=O)c3ccccc3[N+](=O)[O-])CC2)sc2c1CCC(C)C2` (stereo unspecified), for which the viability is 93.5%. `Cc1nc(NCCN)c(C#N)c2c1COC(C)(C)C2`: the viability was 101%. Turning to `COc1ccccc1N1CCN(Cc2nnnn2CCc2ccccc2)CC1`, the viability was 104%.

Consider `Cn1cc([N+](=O)[O-])c(C(=O)Nc2ccc3c(c2)OCCO3)n1`, for which the viability is 3.52% (active). As for `CCc1ccc(NC(=O)c2ccc(Cn3cc([N+](=O)[O-])cn3)cc2)cc1`, the viability is 99%. Turning to `N#C/C(=C(/O)COC(=O)COc1ccc(Cl)cc1)c1nc2ccccc2[nH]1`, the viability is 5.27%. Turning to `Cc1ccc(-n2c(SCC(=O)N/N=C/C=C/c3ccccc3[N+](=O)[O-])nc3ccccc3c2=O)cc1`, the viability is 85.4%.

Turning to `CCCNC(=O)NC(=O)COC(=O)CC(NC(N)=O)c1ccc(Cl)cc1` (stereo unspecified), the viability is 103%. The figure for `O=C(NCCN1CCN(Cc2ccccc2)CC1)c1cc2c(=O)[nH]c3ccccc3c2s1` is 2.62% (active); for `COc1ccc(/C=C(/NC(=O)c2ccc(C)cc2)c2nc3ccccc3[nH]2)cc1OC` it is 99.4%; for `COC(=O)c1sc2ncccc2c1OCc1ccc(Cl)cc1Cl` it is 63.7%.

For `N#C/C(=C/c1cccc([N+](=O)[O-])c1)c1nnc2n1CCCCC2`, the viability was 30.1%. Regarding `COc1ccc(NC(=O)c2nc(-n3nc(C)cc3C)ccc2Cl)cc1Cl`, the viability was 72.5%.

In the case of `CCC(C)(NC(=O)c1ccccn1)C(=O)NC1CCCCC1` (stereo unspecified), the viability was 105%. Take `CC(Nc1nc(N2CCCC2)nc2ccccc12)c1ccccc1` (stereo unspecified): the viability was 2.77% (active). Consider `Cc1ccc(/C=N\n2c(-c3ccccc3)n[nH]c2=S)s1`, for which the viability was 109%. The same measure for `Cc1cc(C)c2nc(SCCC#N)nc(C)c2c1`: 109%; for `CCn1c(/C=C/c2ccc([N+](=O)[O-])o2)nc2ccccc2c1=O`: 2.45% (active). `O=C1/C(=C\c2cccnc2)CN(Cc2ccccc2)C/C1=C\c1cccnc1`: the viability was 1.06% (active). The same measure for `O=C(NCCOCc1ccc(Cl)cc1)c1ncn[nH]1`: 101%. With `CCc1ccc(-c2nn(-c3ccccc3)cc2CSC(=N)N)cc1`, the viability was 1.62% (active). As to `O=[N+]([O-])c1cccc(S(=O)(=O)N2CCCCCC2)c1`, the viability is 86.5%. The same measure for `CCOc1ccc2nc(Nc3nc4ccc(NC(C)=O)cc4s3)sc2c1`: 90.5%.

As for `Cc1ccc(S(=O)(=O)N2CCC(C(=O)N[C@@H](C)C(=O)NCc3ccco3)CC2)cc1`, the viability is 102%.

`Cc1[nH]c(=O)c(C(=O)/C=C/c2ccccc2)c2c1CCCC2`: the viability was 1.81% (active).
